Shown are actives, neighbours in structure and some others; about 3.9% of the full set was active somewhere.
HIF-2a block: inhibitors of HIF-2a. 786-0 RCC cells HIF-2a reporter, luciferase luminescence, overnight. AID 624352. hit rate 0.72% among 360,000. inhibition, % at 18.8 µM;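 active = inhibition of the luminescence signal of 40% or more relative to plate controls, in a single-dose primary screen at 18.75 µM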
TWEAK-Fn14 inh: TWEAK-Fn14 signaling inhibition; TWEAK-stimulated Fn14 reporter cells, luciferase luminescence, 8 h; inhibition, % at 10 µM; hit rate 2% among 360,000; AID 1159606; in the data active = inhibition above about 50%
aSyn UTR inh: 5' untranslated region of α-synuclein, MLPCN primary screen; alpha-synuclein 5'UTR reporter, inhibitor activity; AID 1813; inhibition, % (tested at 7.5 µM); hit rate 0.82% among 300,000; in the data active = inhibition above about 60%; inconclusive = no clear call, values can overlap the other calls;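 note: H4 neuroglioblastoma cells stably carrying SNCA 5'UTR luciferase fusion; 0% = DMSO wells and 100% = positive control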
C8 TRAIL sens: sensitizes caspase-8 expressing cells to TRAIL | NB7+C8 cells + TRAIL, ATPlite viability luminescence | hit rate 1% among 360,000 | inhibition (viability loss, TRAIL sensitization), % at 10 µM;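 active = compounds causing at least 50% loss of cell viability in the single-dose screen, relative to plate controls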
HSP90 refold inh: blocks HSP90-mediated luciferase refolding in reticulocyte lysate | Rabbit reticulocyte lysate, luciferase refolding luminescence, 3 h | inhibition, % at 5.6 µM | hit rate 0.91% among 290,000 | AID 1789;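 active = inhibition above the screen-wide mean plus 3 SD, computed separately per campaign, cut at about 16% in these data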;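 note: 0% = DMSO wells and 100% = 60 µM geldanamycin wells; inhibitors lower the luminescence because luciferase stays unfolded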
TROY signal inh: blocks TROY-dependent signaling in reporter cells | Q293 LMP1-TROYcd NF-kB luciferase reporter, 4 h | inhibition, % at 10 µM | hit rate 0.98% among 360,000 | AID 1347056;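 active = compounds whose plate-normalised and pattern-corrected inhibition of the luciferase reporter signal at the single screening dose is 50% or more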
* hit, by the source's call; ? = inconclusive; . = not tested or not shown.

SMILES | HIF-2a block | TWEAK-Fn14 inh | aSyn UTR inh | C8 TRAIL sens | HSP90 refold inh | TROY signal inh
COc1ccc(OC)c(NC(=O)N2CCCc3ccccc32)c1 | -8 | 44 | 8 | -15 | -4 | 76*
NC(=O)C(NN=C(c1ccccc1)c1ccccc1)c1ccccc1 (configuration not stated) | 8 | -4 | . | -10 | . | -11
Cc1cc(C)n(-c2nc(Nc3ccccc3C)nc(-n3nc(C)cc3C)n2)n1 | . | . | 12 | . | 4 | .
O=C1OC[C@H]2CCCN2C(=O)[C@@H](CC(=O)N(CCO)Cc2ccccc2)C/C=C\CC[C@H]1Cc1ccc(F)cc1 | 14 | -18 | . | -2 | . | -8
Cc1c(/C=N/NC(=O)c2sc3ccccc3c2Cl)cnn1C | -33 | 8 | -6 | 18 | -3 | -60
O=C(C/C=N/OCc1c(Cl)cccc1Cl)c1cnc(-c2ccccc2)s1 | -38 | -16 | -17 | 2 | -3 | 54*
Cc1c(N=Cc2nc3ccccc3[nH]2)c(=O)n(-c2ccccc2)n1C | -26 | -16 | -8 | 8 | 3 | -34
COCCNC(=O)C1(C)CCN(C(=O)c2cccc(C)c2C)C1 (configuration not stated) | 4 | 3 | . | -22 | . | 8
Cc1nn(-c2cc(N3CCCCC3)ccc2N)c(=O)c2ccccc12 | 5 | 0 | -5 | -2 | -4 | 5
Cc1ccc(C)c(SCC(=O)Nc2cccc(S(=O)(=O)NC3=NCCCCC3)c2)c1 | 11 | 11 | 12 | -8 | 1 | 6
CCN(CC)S(=O)(=O)c1cc(NC(=O)CSc2nc3c(cc2C#N)C(=O)CC(C)(C)C3)ccc1C | 8 | 55* | 13 | 23 | 0 | 46
C[C@@H]1CN([C@@H](C)CO)C(=O)c2cc(N(C)C)ccc2O[C@@H]1CN(C)S(C)(=O)=O | -6 | -7 | . | 22 | . | 8
COc1ccccc1-n1cc2c([N+](=O)[O-])cc([N+](=O)[O-])cc2n1 | -11 | 51* | -69 | 27 | 2 | -32
Oc1ccc(-c2cn3ccccc3n2)cc1 | -285 | 8 | -48 | 63* | 2 | -24
CCCc1nc2c(Cl)cc(C(F)(F)F)cn2c1Cc1ccc(OC)cc1C | -13 | 4 | . | -4 | . | -10
CC(=O)Nc1ccc(CN(C)c2c(C)nc3ccc(C(=O)NCCCN4CCCC4=O)cn23)cc1 | 2 | -3 | . | -7 | . | 1
CS(=O)(=O)c1ccc2nc(NC(=O)c3cccc([N+](=O)[O-])c3)sc2c1 | -262 | 12 | -136 | 62* | -2 | -31
COc1ccc(CCN2C(=O)c3cccc4c(C(=O)N5CCCCC5)ccc(c34)C2=O)cc1OC | 10 | 78* | -57 | 41 | 2 | 57*
CC(C)[C@H](NC(=O)c1ccccc1F)C(=O)OCC(=O)NC1CC1 | 10 | 13 | . | -14 | . | -11
C=CCn1c(SCC(=O)c2cccs2)nc2sc(CC)cc2c1=O | -15 | 79* | 26 | 31 | 0 | 41
O=C(COc1ccc(Cl)cc1)Nc1cccc(-c2ccc(N3CCOCC3)nn2)c1 | -83 | 30 | -71 | 59* | . | 16
Cc1ccc(S(=O)(=O)N2[C@@H](c3ccc(Br)cc3)C(C(=O)O)=CC[C@H]2c2ccc(C(C)C)cc2)cc1 | 2 | 21 | . | 3 | . | 70*
O=C(CN1C(=O)C2CCCCC2C1=O)Nc1nccs1 (configuration not stated) | 15 | -20 | -12 | -3 | 1 | 8
CCOC(=O)c1csc(Nc2nc3ccc(F)cc3s2)n1 | -105 | 105* | -82 | 17 | 1 | -23
CNc1nc2cc([N+](=O)[O-])c([N+](=O)[O-])cc2nc1NC | -20 | 51* | 9 | 32 | 1 | 27
SMILES | HIF-2a block | TWEAK-Fn14 inh | aSyn UTR inh | C8 TRAIL sens | HSP90 refold inh | TROY signal inh
CC1CC(C)CN(c2ncnc3c2cnn3-c2ccc(Cl)cc2)C1 (configuration not stated) | -120 | 77* | -99 | 24 | 2 | 78*
CC(/C=N/n1c(-c2ccc(Cl)cc2)n[nH]c1=S)=C\c1ccco1 | -9 | 19 | -17 | -10 | 2 | 10
O=C(Cc1n[nH]c(=O)c2ccccc12)OCC(=O)c1ccc2c(c1)OCCO2 | 11 | -21 | 80* | 17 | 0 | -3
COc1cc(OC)c(N(C)S(=O)(=O)c2cccc(C(=O)OCC(=O)c3c[nH]c4ccccc34)c2)cc1Cl | 23 | 96* | -34 | 26 | 5 | 45
COc1ccc(Br)c(C(=O)Nc2nc3ccccc3[nH]2)c1 | -127 | -1 | -87 | -5 | 1 | -28
O=C1c2c(-c3ccc(Br)cc3)noc2CCN1Cc1cn(-c2ccccc2)nn1 | -1 | . | . | 9 | . | .

Bioassay records: PubChem, several laboratories
